Assay outcomes as filed in PubChem BioAssay.
ClpP mod = qHTS Assay for Activators of ClpP | purified B. subtilis ClpP, FRET peptide cleavage, 20 min | Potency, µM (titrated, usually from 57.5 µM), for inactives: top-dose activity change, negative = active | 1.9% of 340,000 active; active = well fitted falling curve with a large enough effect; inconclusive = small, poorly fitted or top-dose-only effect; inactive = no such curve, though single readings can be large or run the other way; also: the source files actives as falling curves though it sought activators and does not explain the sign; nearly all actives have a fitted effect of over 65% in size
Target sequence (P80244 whole entry, looked up): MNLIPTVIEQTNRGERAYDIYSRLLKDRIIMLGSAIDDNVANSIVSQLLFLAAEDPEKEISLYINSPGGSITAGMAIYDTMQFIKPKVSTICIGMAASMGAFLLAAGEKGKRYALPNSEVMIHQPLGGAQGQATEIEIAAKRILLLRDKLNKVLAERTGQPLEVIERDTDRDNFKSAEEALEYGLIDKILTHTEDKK
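FRET quenching reversal measured ClpP activation: 10 microg/mL B. subtilis ClpP at pH 8 with the FRET-FV decapeptide, read at 430 nm after 320 nm excitation. The 20-min minus 0-min signal was scaled between DMSO/no-enzyme wells and ADEP (5.8 microM final).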
TDP1 inh = TDP1 (human) enzyme inhibition | recombinant TDP1, AlphaScreen DNA substrate cleavage | Potency, µM (doses to about 130 µM), inactives show at the highest dose activity change, negative = inhibition, hits mostly inhibitors | 0.28% of 350,000 active | AID 485290; also: % is scaled to controls: 0 for no effect and ±100 for the full control effect; nearly all actives have a fitted effect of over 40% in size
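Steps: enzyme plus compound, 15 min RT; add biotin/phosphotyrosine-FITC oligonucleotide (15 nM final), react 5 min; add donor/acceptor beads (10 ug/ml final), 10 min; read AlphaScreen. Tdp1 at 1 nM final.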
TDP1 cell noCPT = qHTS for Inhibitors of human tyrosyl-DNA phosphodiesterase 1 (TDP1): qHTS in cells in absence of CPT. DT40 Tdp1-/- hTDP1 cells, no CPT, ATP luminescence, 48 h. Potency, µM (doses to about 46.2 µM), without a hit: at the highest dose activity change, negative = growth inhibition, most hits filed as inhibitors. 15% of 420,000 active; also: % is scaled to controls: 0 for no effect and ±100 for the full control effect; nearly all actives have a fitted effect of over 55% in size
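Growth of hTDP1-complemented DT40 Tdp1-knockout cells is measured by ATP luminescence after at least 48 hr compound exposure at 37 °C, with DMSO substituting for the 20 nM CPT used in the parallel screen.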
DT40 TDP1 CPT = DT40-hTDP1 cell growth loss with CPT. AID 686979. Potency, µM (highest dose often 46.2 µM), inactives show top-dose activity change, negative = growth inhibition, usual class: inhibitors. chicken DT40 Tdp1-/-;hTDP1 cells + 20 nM CPT, ATP luminescence, 48 h. 12% of 420,000 active; also: % is scaled to controls: 0 for no effect and ±100 for the full control effect; nearly all actives have a fitted effect of over 55% in size
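Chicken DT40 Tdp1-/- cells complemented with human TDP1, 400 cells/well, exposed to compounds plus 20 nM camptothecin for at least 48 h at 37 C; viability read as ATP content by CellTiter-Glo luminescence.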
An asterisk follows results filed as active; ? = inconclusive; . = not tested or not shown; [ ] = remark or other dose. A selection: hits, their analogues and other compounds. The true share with any hit is near 17%. Unless noted, calls follow the shape of the dose curve; as a rule, active = well fitted curve in the direction sought with a large enough effect; inconclusive = small, poorly fitted or top-dose-only effect, or another doubt; inactive = no such curve, though single readings can be large; an effect the other way counts as inactive or inconclusive. Potency is read from the fitted curve at half-maximal effect.

SMILES | ClpP mod | TDP1 inh | TDP1 cell noCPT | DT40 TDP1 CPT
CC(=O)Nc1cc(-c2ccc(F)cc2)cn2c(-c3ccc(F)cc3)cnc12 | -21.3% | . | 18.4µM* | 16.4µM*
CC(C)NCCCCOc1ccc(Br)cc1Cl | -0.3% | 6.0% | 18.4µM* | 23.1µM*
NNC(=O)Cc1cccc2ccc(Cl)cc12 | 0.7% | . | -9.8% | -24.7%
COC(=O)CN(C#N)c1nc(NCc2ccccc2)nc(OC)n1 | -0.3% | . | ? | ?
CCOC(=O)C1(Cc2cccc(F)c2)CCN(Cc2ccc(COC)o2)CC1 | -1.9% | 7.0% | 20.6µM* | 23.1µM*
CC(=O)Nc1cccc(N/C(N)=N/c2nc(C)cc(C)n2)c1 | -3.4% | 2.5% | -12.1% | 25.9µM*
CC(C)CC1C(=O)N(Cc2cn(CCC3OCCCO3)nn2)CCS(=O)(=O)N1Cc1ccc(-c2ccc(Cl)cc2)cc1 (stereo not drawn) | 2.5% | . | ? | ?
O=C(Nc1ccc(Cl)cc1)c1ccc(-n2cncn2)c([N+](=O)[O-])c1 | 0.6% | 4.2% | 16.4µM* | ?
CC(C)(C)c1cc(C(=O)NN)n(Cc2ccc(F)cc2)n1 | 0.2% | 2.5% | -18.2% | -19.8%
CCOC(=O)N1CCN(C(=O)c2ccc3c(c2)sc2nc(-c4ccccc4)cn23)CC1 | -10.0% | -2.0% | ? | ?
CCc1ccc(C2c3[nH]c4ccccc4c3CCN2C(=O)c2cc[n+]([O-])cc2)cc1 (stereo not drawn) | -3.6% | -9.8% | 16.4µM* | 25.9µM*
O=C(O)c1ccc(S(=O)(=O)c2ccc([N+](=O)[O-])cc2[N+](=O)[O-])cc1 | -2.7% | . | ? | 20.6µM*
Cc1cc(C)cc(C(=O)Nc2c3c(nn2-c2ccccc2C)CS(=O)(=O)C3)c1 | -0.7% | 10.4% | -23.2% | -9.4%
CC(=O)N1CCC[C@H]1C(=O)NCC1Cc2cc(C)cc(-c3ccc(Cl)cc3)c2O1 (stereo partly drawn) | . | . | -22.4% | -11.8%[9.04 µM]
CC1CCC2(C(=O)O)CCC3(C)C(=CCC4C3(C)CCC3[C@@]4(C)CC(O)C(O)[C@@]3(C)CO)C2C1C (stereo partly drawn) | . | 8.1%[56.1 µM] | -14.6% | 3.8%
COc1ccc2sc(N(Cc3cccnc3)C(=O)c3cccs3)nc2c1 | 5.8% | 0.0% | 18.4µM* | 20.6µM*
C/C(=N\NC(=S)Nc1cc(S(=O)(=O)N2CCOCC2)ccc1Cl)c1ccc(N2CCOCC2)cc1 | -29.8% | 11.4% | 2.59µM* | 2.91µM*
O=C(OCc1ccccc1)C1=NNC2C(=O)N(Cc3ccccc3)C(=O)C12 (stereo not drawn) | . | 7.2% | -20.6% | 0.2%
CC1=CC(C)(C)N(C(=O)CN2C(=O)c3ccccc3C2=O)c2ccccc21 | 0.2% | 2.1% | ? | ?
COC(=O)Cn1c(=O)oc2ccc(C)cc21 | . | 5.1% | ? | ?
O=C1CSC(=Nc2ccc(Cl)cc2)N1 | 2.2% | 2.5% | 1.8% | 7.0%
Cc1ccc(CNc2ccc3cc(S(=O)(=O)N4CCCCC4)ccc3n2)cc1 | 3.8% | 5.3% | 10.3µM* | 10.3µM*
Cc1ccc(NC(=O)[C@@H]2CCCN2C(=O)c2cccs2)cc1S(=O)(=O)N1CCCCC1 | -5.3% | 2.0% | 2.3% | -7.2%
COc1ccc(N(C(=O)CNC(=O)c2cccs2)C(C(=O)NC2CCCC2)c2ccncc2)cc1 (stereo not drawn) | 0.4% | -0.2% | 21.5% | -6.8%
CCCNC(=O)c1ccccc1NC(=O)c1ccccc1N(C)S(=O)(=O)c1ccc(C)cc1 | 0.5% | -5.2% | 18.4µM* | ?
SMILES | ClpP mod | TDP1 inh | TDP1 cell noCPT | DT40 TDP1 CPT
CCC(=O)N1CCc2cc(S(=O)(=O)NCCC(=O)Nc3cc(C)cc(C)c3)ccc21 | 1.0% | 6.0% | -12.1% | -20.2%
Cc1ccc(Cl)cc1NC(=S)N(CCCN1CCOCC1)Cc1ccco1 | . | -2.5% | 1.1% | 11.0%
COc1ccc(CN(C)C(=O)c2[nH]c(C)c(C(C)=O)c2C)cc1F | . | -0.4% | 14.6µM* | ?
CCCC(=O)NC(c1cccc([N+](=O)[O-])c1)c1ccc2cccnc2c1O (stereo not drawn) | 1.9% | . | 2.91µM* | 11.6µM*
COc1ccc(-c2csc(NC(=O)C3CCCO3)n2)cc1 (stereo not drawn) | 0.2% | 2.0% | 20.6µM* | ?
CCOc1cc(C(=O)NCCc2csc(-c3ccc(C)cc3)n2)cc(OCC)c1OCC | 7.3% | -3.3% | 16.4µM* | ?
Cc1cccc(C(=O)Nc2nnc(-c3ccncc3)o2)c1 | -3.6% | 9.6% | -4.6% | -21.7%
COc1ccc(-c2noc(-c3ccc(N4CCN(c5ccccc5OC)CC4)c([N+](=O)[O-])c3)n2)cc1 | -0.9% | 5.7% | 3.3% | 1.5%
CC(=O)N1CCc2cc(S(=O)(=O)NCCC(=O)NC3CCCCCC3)ccc21 | 0.1% | 1.3% | -20.4% | -22.6%
CCOC(=O)NN1C(=O)c2ccccc2NC1c1ccccc1F (stereo not drawn) | 4.2% | 1.2% | 1.3% | -8.2%
CCCCCC(=O)NC(=S)NNC(=O)CC | 0.2% | 6.7% | ? | 16.4µM*
NNC(=S)Nc1c(F)cc(F)cc1Br | . | 4.1% | 13µM* | ?
Cc1ccc2cc(CCNS(=O)(=O)c3ccc(F)cc3)c(=O)[nH]c2c1C | 2.0% | . | 18.4µM* | 20.6µM*
COc1ccccc1CNC(=O)CCc1c(C)nc2c(c(C)nn2-c2ccc(C)c(C)c2)c1C | 4.2% | -2.5% | -2.6% | 6.5%
CCN(c1ccccc1)S(=O)(=O)c1ccc(NC(=O)c2nc(S(C)(=O)=O)ncc2Cl)cc1 | 7.6% | 5.4% | 1.03µM* | 1.16µM*
CC1=C(c2ccc(C(C)C)cc2)S(=O)(=O)N=C1N1CCC(C(=O)NCc2ccccc2)CC1 | 2.3% | 5.8% | ? | ?
CCOc1nc(C#N)nc(N2CCOCC2)n1 | -2.8% | 1.1% | 11.2µM* | ?
COc1ccccc1CNC(=O)Cn1c(=O)oc2cc(S(=O)(=O)N3CCC(C)CC3)ccc21 | -7.3% | 3.8% | 2.91µM* | 5.17µM*
C=CC[C@@H](Cc1ccc(F)cc1)C(=O)OC[C@@H]1CCCN1C(=O)[C@@H](CC=C)CC(=O)N(CCO)Cc1ccccc1 | 0.7% | 0.1% | 14.6µM* | ?
Cc1cc(N2CCCCC2)nc(NCc2ccccc2)n1 | -1.3% | 3.9% | 7.31µM* | 10.3µM*
COc1ccc(CCn2c(-c3ccco3)nc3ccccc3c2=O)cc1OC | -1.7% | 3.1% | 2.59µM* | 2.59µM*
COCCCNCCCOc1ccc(Cl)cc1Br | -3.0% | -2.0% | ? | 25.9µM*
COc1ccc(C2=NOC(Cn3nc(-c4ccccc4)cc3C(=O)NCc3ccccc3OC)C2)cc1 (stereo not drawn) | -10.0% | 1.2% | 10.3µM* | 11.6µM*
CC1CCCC/C1=N\NS(=O)(=O)c1ccc(Br)cc1 (stereo not drawn) | -0.9% | 3.4% | 0.5% | -2.6%
COc1cc(NC(=O)c2ccco2)c(OC)cc1NC(=O)c1cc(OC)c(OC)c(OC)c1 | -5.9% | -5.6% | 20.6µM* | ?
